PubChem BioAssay AID1259423 (Fisher Drug Discovery Resource Center, 2018)
“And” between values parts separate entries of the source, which are not always exact repeats. Identical values can stand only once. Among all 270,000 compounds or so, about 410 (0.15%) were called active. Rule as the data show it: active = activation above about 40%; inactive = the rest, inconclusive results apart. For the sample, actives were picked, then their nearest neighbours and some compounds at random.

Tested on: Aedes aegypti neuropeptide Y-like receptor 7 (NPYLR7)
Assay: agonists of mosquito NPYLR7 receptor, primary screen, cell-based, Aedes aegypti, calcium fluorescence, mosquito biting behavior (AID 1259423);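 also: 0% = vehicle and 100% = reference agonist at the receptor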
Settings: HEK293T NPYLR7/Galpha15, GCaMP6s calcium fluorescence, at 10 µM, stronger effect = higher value
[1] = measured here: Max-Min RFU normalised activation

Structure (SMILES): O=C1Nc2ccccc2C1=NN=C(C(=O)c1ccccc1)c1ccccc1
- activation: 11.7% (inactive)
- activation [1]: 10.9%

Structure (SMILES): CC1CCC(C(C)C)C(OCC(O)CN2CCN(CCO)CC2)C1 (centres undefined)
- activation: 0.73% (inactive)
- activation [1]: 22.3%

Structure (SMILES): O=C1CCCCCCCCCOCCCCCO1
- activation: 1.79% (inactive)
- activation [1]: 0.962%

Structure (SMILES): CCC1CCCCN1C(=O)CSc1c(C)[nH]c2ccccc12 (centres undefined)
- activation: -1.59% (inactive)
- activation [1]: -2.64%

Structure (SMILES): COc1ccccc1-c1cc(C(=O)N2CCCC2)n2nc(C(C)(C)C)cc2n1
- activation: 3.24% (inactive)
- activation [1]: 10.6%

Structure (SMILES): Brc1ccc(Oc2nc(N3CCCC3)nc(N3CCCC3)n2)cc1
- activation: -2.87% (inactive)
- activation [1]: -5.23%

Structure (SMILES): COc1cc(C=C2SC(=S)NC2=O)cc(Br)c1O
- activation: 668% (active)
- activation [1]: 942%

Structure (SMILES): O=C(NC1C=CS(=O)(=O)C1)c1cccc2ccnn12 (centres undefined)
- activation: 22.3% (inactive)
- activation [1]: 9.91%

Structure (SMILES): CCc1ccc(C2C(C#N)C(=N)SC(=N)C2C#N)cc1 (centres undefined)
- activation: 0.645% (inactive)
- activation [1]: -2.49%

Structure (SMILES): CCCc1cc(=O)n2[nH]c(C)c(-c3cccc4ccccc34)c2n1
- activation: -15.2% (inactive)
- activation [1]: -20.4%

Structure (SMILES): CC(=O)Oc1ccc(Cn2c(C)c(C(=O)NCc3ccc(C#N)cc3)sc2=O)cc1
- activation: 53.2% (active)
- activation [1]: 43.3%

Structure (SMILES): CN(Cc1ccccc1)C1(C(=O)NCC2COCCO2)Cc2ccccc2C1 (centres undefined)
- activation: 2.27% (inactive)
- activation [1]: -0.863%

Structure (SMILES): CCc1nc2ccc(C(=O)N(C)Cc3ccco3)cn2c1N(C)CCC(C)C
- activation: -5.57% (inactive)
- activation [1]: -12.5%

Structure (SMILES): CCN(CC)c1onc(-c2ccc(F)cc2)c1CN(CCOC)C(=O)Cc1ccccc1
- activation: 15% (inactive)
- activation [1]: 16.6%

Structure (SMILES): CCc1cccc2sc(N(Cc3ccccn3)C(=O)c3cccc(S(=O)(=O)CC)c3)nc12
- activation: 1.88% (inactive)
- activation [1]: -3.52%

Structure (SMILES): COc1ccc(-c2nc(NC(=O)C3CCCC3)sc2C)cc1
- activation: -2.08% (inactive)
- activation [1]: 2.65%

Structure (SMILES): O=C(NC1COC2(CCCCC2)C1)c1ccco1 (centres undefined)
- activation: -4.17% (inactive)
- activation [1]: -7.46%

Structure (SMILES): COc1cc(C(=O)N2CCOC(c3ccccc3)C2)cc(OC)c1C (centres undefined)
- activation: 77.6% (active)
- activation [1]: 58.9%

Structure (SMILES): COCCNCC(=O)N(Cc1ccccc1)Cc1ccc(C)s1
- activation: -5.15% (inactive)
- activation [1]: -13.2%

Structure (SMILES): CCC(N)(C(=O)OC)c1ccccc1 (centres undefined)
- activation: 8.89% (inactive)
- activation [1]: 3.04%

Structure (SMILES): Cc1nc2c(=O)n(CC(=O)Nc3ccc(F)cc3)nc(-c3ccc(F)cc3)c2s1
- activation: -3.19% (inactive)
- activation [1]: -5.39%

Structure (SMILES): c1ccc2c(-c3noc4c3CN(CC3CCCO3)CC4)cccc2c1 (centres undefined)
- activation: 14.2% (inactive)
- activation [1]: 6.24%

Structure (SMILES): Cc1ccc(NC(=O)Cn2cnc3sc4c(c3c2=O)CCC4)c(F)c1
- activation: -14.9% (inactive)
- activation [1]: -15.4%

Structure (SMILES): COc1ccc(CCN2CCC(CN(C)C(=O)c3ccoc3)CC2)cc1
- activation: 13.3% (inactive)
- activation [1]: 6.16%

Structure (SMILES): COc1ccc(-c2cccc(-c3nnc(C)s3)c2)c(OC)c1
- activation: 2.95% (inactive)
- activation [1]: 1.01%

Structure (SMILES): CCOc1ccc(C(=O)Nc2sc3c(c2-c2nc4ccccc4s2)CCN(C)C3)cc1
- activation: 105% (active)
- activation [1]: 107%

Structure (SMILES): Cc1csc(=O)n1CCC(=O)OC(C)C(N)=O (centres undefined)
- activation: 1.77% (inactive)
- activation [1]: 0.428%

Structure (SMILES): COc1ccc(C=CC(=O)c2ccc(I)cc2)cc1OC
- activation: 1.5% (inactive)
- activation [1]: 6.21%

Structure (SMILES): COc1ccc(CN(Cc2nc(C(=O)O)co2)C(C)c2ccccc2)c(OC)c1 (centres undefined)
- activation: 10.6% (inactive)
- activation [1]: 6.62%

Structure (SMILES): Cc1ccccc1-c1noc(CN2CCN(C(=O)c3cc(C4CC4)[nH]n3)CC2)n1
- activation: 0.903% (inactive)
- activation [1]: 0.506%

Structure (SMILES): O=C(c1ccco1)N(Cc1cccc(Cl)c1)CC1CC(c2ccccc2F)=NO1 (centres undefined)
- activation: -2.38% (inactive)
- activation [1]: 16.5%

Structure (SMILES): CCCc1nc(N2CCCN(c3ncccn3)CC2)c2cnn(C)c2n1
- activation: -2.57% (inactive)
- activation [1]: -6.77%

Structure (SMILES): C(=C\c1nn2c(CN3CCCCC3)nnc2s1)/c1ccccc1
- activation: 1.3% (inactive)
- activation [1]: 0.534%

Structure (SMILES): COc1ccc(C(=O)NNc2nc3c(C)c(C)ccc3s2)cc1
- activation: 3.57% (inactive)
- activation [1]: -0.501%

Structure (SMILES): N#CC(=C(O)CSc1ccc2c(c1)OCCO2)c1nc2ccccc2[nH]1
- activation: 5.29% (inactive)
- activation [1]: 3.43%

Structure (SMILES): COc1ccc(C)c2sc(N(Cc3ccccc3)C(=O)c3ccc([N+](=O)[O-])o3)nc12
- activation: 3.04% (inactive)
- activation [1]: 0.795%

Structure (SMILES): CC[C@H]1CN(Cc2cc(Cl)cc(OC)c2OC)CC[C@@]1(C)O
- activation: -5.14% (inactive)
- activation [1]: -11.2%

Structure (SMILES): Cc1cnccc1N1CCCN(C(=O)[C@H](N)CC(C)C)CC1
- activation: 8.21% (inactive)
- activation [1]: 7.83%

Structure (SMILES): O=[N+]([O-])c1c(Nc2ccccc2)[nH]c2ccccc12
- activation: 15.3% (inactive)
- activation [1]: 12.9%

Structure (SMILES): Cn1nc(C(F)(F)F)cc1C(=O)N1CCCC(O)(CO)CC1 (centres undefined)
- activation: 3.25% (inactive)
- activation [1]: 1.85%

Structure (SMILES): COc1cc(OC)c(OC)cc1/C=C1/SC(=S)NC1=O
- activation: -3.39% (inactive)
- activation [1]: -7.58%

Structure (SMILES): CCn1c(N2CCN(Cc3cccc4ccccc34)CC2)nc2c1c(=O)[nH]c(=O)n2C
- activation: 1.95% (inactive)
- activation [1]: 4.2%

Structure (SMILES): COc1ccc2cc(C3CN(C(=O)c4ccc[nH]4)CCO3)ccc2c1 (centres undefined)
- activation: -5.79% (inactive)
- activation [1]: -7.4%

Structure (SMILES): COc1ccc(OCC(O)CN(Cc2cccn2C)CC2CCCO2)cc1 (centres undefined)
- activation: 18.8% (inactive)
- activation [1]: 19.6%

Structure (SMILES): COc1cc(OC)cc(C(NC(=O)Cn2ccccc2=O)c2nccn2C)c1 (centres undefined)
- activation: 5.09% (inactive)
- activation [1]: 2.46%

Structure (SMILES): COc1cccc(OC)c1-c1cnnc(NCCN2CCCc3ccccc32)n1
- activation: 19.3% (inactive)
- activation [1]: 11.8%

Structure (SMILES): O=C(O)C1CC2CCCC(C1)C2=O (centres undefined)
- activation: 2.14% (inactive)
- activation [1]: 1.09%

Structure (SMILES): O=c1oc2c(CN3CC4CC(C3)c3cccc(=O)n3C4)c(O)ccc2cc1-c1nc2ccccc2s1 (centres undefined)
- activation: 303% (active)
- activation [1]: 372%

Structure (SMILES): COc1ccc(OC)c(S(=O)(=O)N2CCCC(c3nc4ccccc4s3)C2)c1 (centres undefined)
- activation: -8.36% (inactive)
- activation [1]: -7.77%

Structure (SMILES): Clc1cccc2ccc(CN3CCn4cncc4C3)nc12
- activation: 133% (active)
- activation [1]: 113%

Structure (SMILES): COc1ccc(CC(=O)OCc2ccc(COC(=O)Cc3ccc(OC)c(OC)c3)cc2)cc1OC
- activation: -2.95% (inactive)
- activation [1]: -6.45%

Structure (SMILES): Fc1ccccc1-c1noc2c1CN(Cc1cccn1-c1ncccn1)CC2
- activation: 8.24% (inactive)
- activation [1]: 5.36%

Structure (SMILES): O=C(CNCCN1CCOCC1)N(Cc1ccccc1)Cc1cccs1
- activation: -7.58% (inactive)
- activation [1]: -12.6%

Structure (SMILES): COc1cccc(/C=C2\Oc3c(ccc4c3CN(Cc3ccncc3)CO4)C2=O)c1
- activation: 66.8% (active)
- activation [1]: 55.3%

Structure (SMILES): O=c1[nH]c(=O)n(Cc2cccc(OC(F)F)c2)cc1Cl
- activation: 0.422% (inactive) and -19.6% (inactive)
- activation [1]: -0.254% and -21%

Structure (SMILES): O=c1[nH]c(Cn2nnc3ccccc3c2=O)nc2ccccc12
- activation: -3.31% (inactive)
- activation [1]: -3.64%

Structure (SMILES): Nc1ccc2c3c(cccc13)C(=O)NC2=O
- activation: 147% (active)
- activation [1]: 136%

Structure (SMILES): CCOC(C)c1noc(CNC2(c3noc(CC)n3)CCCC2)n1 (centres undefined)
- activation: 3.73% (inactive)
- activation [1]: 1.21%

Structure (SMILES): CCOc1ccc(/C=C(\C#N)c2[nH]nc(N)c2C#N)cc1OCC
- activation: -1.82% (inactive)
- activation [1]: -4%

Structure (SMILES): CC(=O)N1CCc2c(sc(NC(=O)c3cccs3)c2-c2nc3ccccc3s2)C1
- activation: 3.8% (inactive)
- activation [1]: 5.03%

Structure (SMILES): Cc1cc(S(=O)(=O)C(CNC(=O)CC(C)(C)C)c2cccs2)ccc1F (centres undefined)
- activation: 5.15% (inactive)
- activation [1]: 2.88%

Structure (SMILES): O=C(NCC1CCCO1)c1cccc(Nc2c(Oc3cccc(Cl)c3)cnn(-c3ccccc3)c2=O)c1 (centres undefined)
- activation: 0.00562% (inactive)
- activation [1]: 12.8%

Structure (SMILES): O=C(O)c1[nH]ncc1CN1CCCC(c2[nH]ncc2Cc2ccccc2)C1 (centres undefined)
- activation: 2.78% (inactive)
- activation [1]: 3.74%

Structure (SMILES): Cc1csc(N(C)C(=O)c2cc(N3CCNC3=O)ccc2F)n1
- activation: -7.45% (inactive)
- activation [1]: -7.61%

Structure (SMILES): COc1cccc(CN(CC(O)COCC(C)C)CC2CCCO2)c1 (centres undefined)
- activation: 23.7% (inactive)
- activation [1]: 17.6%

Structure (SMILES): CCN1C(=O)CSC1=C(C#N)C(N)=O
- activation: 4.07% (inactive)
- activation [1]: -0.252%

Structure (SMILES): COc1ccc(Cl)c2sc(N(CCN(C)C)C(=O)c3cc(C)n(C)n3)nc12
- activation: 1.87% (inactive)
- activation [1]: 0.849%
